The sample as a whole holds a higher share of hits than the screen did.
TTR transcr act = TTR transcription activators in neuroblastoma reporter cells, primary screen, cell-based, luminescence, SH-SY5Y, TTR promoter Gaussia luciferase; 92,000 tested, 1.3% active; 100% = recombinant luciferase protein wells; activation, % at 16.7 µM;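 active = activation above the mean of all tested compounds plus 3 SD, cut at about 9.5% in these data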;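 also: cells exposed to compounds for one day before reading; 0% = median of all test compound wells on the plate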
TTR inh HuH7 = TTR promoter reporter inhibitors in hepatoma cells, counter-screen for TTR transcription activator project, cell-based, luminescence, HuH7 hepatoma; HuH7 TTR promoter-Gaussia luciferase reporter; inhibition, % at 16.7 µM; shares compounds with TTR transcr act; 1,100 tested, 4% active;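 active = average inhibition above the solvent-only control wells' mean plus 3 SD, cut at about 15% in these data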;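 also: 0% = cells with DMSO only and 100% = cells with inhibitor control FD; inhibitors lower well luminescence so higher value means more inhibition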
TTR act confirm = TTR transcription activators, retest, confirmation, cell-based, luminescence, SH-SY5Y, triplicate. shares compounds with TTR transcr act. SHSY5Y TTR promoter Gaussia luciferase; 100% = purified Lucia enzyme wells, no cells. activation, % at 16.7 µM. 1,100 tested, under 10 active. AID 1117280, 2014;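 active = mean activation above a set limit taken from the earlier primary screen, cut at about 11% in these data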;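 also: 0% = DMSO-treated cells and 100% = recombinant Lucia luciferase without cells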
The depositor's hits bear a star.

SMILES	TTR transcr act	others
Cn1ccc2c(-c3ccc(C(=O)O)cc3)cc3c(c21)C1CCC3C1 (stereo not drawn)	12*	TTR inh HuH7=-12;TTR act confirm=0
Cn1c(N/N=C/c2cccs2)cc(=O)n(C)c1=O	0
CCN(CC)c1ccc(N=Cc2ccc([N+](=O)[O-])o2)cc1	17*	TTR inh HuH7=-2;TTR act confirm=0
Cc1cc(C)c2nc(N3CCC(C(=O)NCc4ccccn4)CC3)sc2c1	-2
CCOC(=O)c1c(-c2ccccc2)oc2ccc(O)c(CN3CCOCC3)c12	-4
CC(C)NCCOCCOc1ccc(Cl)cc1Br	0
Cn1ccc2c(-c3ccc(C(C)(C)C)cc3)cc3c(c21)C1CCC3C1 (stereo not drawn)	-1
CN1CCc2c(sc3nc(SCC(=O)N4CCCCC4)n(-c4ccccc4)c(=O)c23)C1	8
Cc1ccc([C@H]2C[C@H](O)[C@@H](n3cc(-c4ccc(F)cc4)nn3)CN2CC2CCCCC2)cc1	-1
C=CCN1C/C(=C/c2ccccc2)N2C(=O)CC(c3ccccc3)N=C12 (stereo not drawn)	11*	TTR inh HuH7=-18;TTR act confirm=1
Cc1nc(CN(C)c2ncnc3ccc(-c4ccc5c(c4)OCO5)cc23)cs1	-1
Cn1c(CNC(=O)c2ccc3c(c2)OCO3)nnc1SCC(=O)Nc1ccccc1Cl	1
CC(C)CC1(C)NC(=O)N(CC(=O)Nc2ccc3c(c2)CCC3)C1=O (stereo not drawn)	11*	TTR inh HuH7=-26;TTR act confirm=1
Brc1cccc(-c2nc3ccc(Br)cn3c2Cc2ccccc2)c1	22*	TTR inh HuH7=-2;TTR act confirm=-1
COc1ccc(CNc2ncnc3cc(OC)c(OC)cc23)cc1	10*	TTR inh HuH7=-18;TTR act confirm=1
O=C(O)CCn1[nH]c(=O)ccc1=O	27*	TTR inh HuH7=-9;TTR act confirm=1
COc1ccc(-c2cc3c(c4c2ccn4C)C2CCC3C2)cc1 (stereo not drawn)	-1
O=C(O)c1cc(-c2ccccc2)nn1CC1CC(c2cccnc2)=NO1 (stereo not drawn)	15*	TTR inh HuH7=-6;TTR act confirm=-1
CCOc1ccc(Nc2nc(Cc3nnc(SCC(=O)c4ccc(C)c(C)c4)o3)cs2)cc1	-5
O=C(C[n+]1ccccc1)Nc1ccccc1	0
CC(C)OC(=O)c1ccc(COC(=O)CNC(=O)c2ccco2)cc1	7
CCCCN(CCCC)c1ccc(C(=O)c2ccccc2C(=O)O)c(O)c1	0
COc1ccc(/C=N/n2c(-c3n[nH]c4c3CCC4)n[nH]c2=S)c(OC)c1OC	5
COc1ccc(NC(=O)CC2C(=O)NCCN2C(=O)Nc2ccc(C(F)(F)F)cc2)cc1 (stereo not drawn)	0
C=CC[C@@H](CC(=O)N[C@H](CO)Cc1ccccc1)C(=O)N[C@@H](C)COC(=O)[C@@H](CC=C)Cc1ccc(F)cc1	-5
SMILES	TTR transcr act	others
Cc1ccc(Cc2c(-c3ccccc3)nc3ccc(Br)cn23)cc1	1
O=c1[nH]c2ccccc2nc1N1CCOCC1	0
Cc1noc(C)c1COc1ccc(CC(=O)NCCc2ccccn2)cc1	1
O=C(N[C@@H](Cc1ccc(Br)cc1)C(=O)O)OCC1c2ccccc2-c2ccccc21	0
CCc1noc(C)c1C(=O)N1CCN(S(=O)(=O)c2ccc(Br)cc2)CC1	1
CCOc1ccc(NC(=O)CN2C(=O)NC(CCSC)C2=O)cc1 (stereo not drawn)	-1
COc1ccc(NC(C)C(=O)N2CCN(Cc3ccccc3)CC2)cc1 (stereo not drawn)	0
Cc1ccc(OCc2cc(C(=O)NCC(C)(C)N3CCOCC3)no2)cc1C	-2
O=C1CC(c2ccc3ccccc3c2)N=C2N(Cc3ccc4c(c3)OCO4)C/C(=C/c3ccccc3)N12 (stereo not drawn)	-1
Cc1ccccc1C(=O)N1CCc2c([nH]c3ccccc23)C1C(F)(F)F (stereo not drawn)	0
Cc1cc2c(NC(=O)CCCC(=O)O)cccc2nn1	10*	TTR inh HuH7=-11;TTR act confirm=-1
CCOC(=O)N1CCC(N(CCN(C)C)C(=S)Nc2cccc(Cl)c2C)CC1	-1
CCN=C1SC(C(=O)Nc2ccc(Cl)c(Cl)c2)CC(=O)N1CC (stereo not drawn)	20*	TTR inh HuH7=-9;TTR act confirm=1
O=c1[nH]c2ccccc2nc1NCc1ccccc1	-2
Cc1ccc(CNC(=O)CSCc2ccccc2)cc1	0
Cc1ccc(C)n1-c1ccc(C(=O)NCC2CCCO2)cc1 (stereo not drawn)	2
O=C(O)CC1(C(=O)O)CCCC1	-2
O=C(CCN1C(=O)COc2ccccc21)NCCN1CCN(c2ccccc2F)CC1	1
CC(C)c1c(O)nc(SCc2ccccc2)[nH]c1=O	2
Cc1nn(Cc2ccc(F)cc2)c(C)c1NC(=O)c1cnn2c1NC(c1cccs1)CC2C(F)(F)F (stereo not drawn)	0
CC(NC(=O)Nc1ccccc1F)C(C)(C)C (stereo not drawn)	-2
CCCCn1c(N)c(N(CCC(C)C)C(=O)c2ccc(C)o2)c(=O)[nH]c1=O	2
CCCCn1nc2cc(C(=O)NC3CCc4ccccc43)ccc2c1OCC (stereo not drawn)	1
Cc1cc(C)cc(N(C(=O)c2ccc(Br)o2)C2C=CS(=O)(=O)C2)c1 (stereo not drawn)	1
Cc1cccc(OCC(=O)OCC(=O)c2c(N)n(C)c(=O)n(C)c2=O)c1	11*	TTR inh HuH7=-7;TTR act confirm=0
SMILES	TTR transcr act	others
CCCn1nc2cc(C(=O)NCc3ccccc3OC)ccc2c1OCC	0
CCN(CC)c1ccc(N=Cc2ccccc2[N+](=O)[O-])cc1	-3
Cc1ccccc1-c1cc2c(c3c1ccn3C)C1CCC2O1 (stereo not drawn)	-1
COC(=O)c1ccccc1SC1CC(=O)N(c2ccccc2)C1=O (stereo not drawn)	21*	TTR inh HuH7=-13;TTR act confirm=0
O=C(O)c1ccc(/C=N/Nc2ncc(C(F)(F)F)cc2Cl)cc1	-1
Cc1cc(C(=O)N2CCOCC2)n(-c2ccccc2)n1	0
c1ccc(-c2nc3c(ccc4ccccc43)[nH]2)nc1	-4
COc1ccc(CC(=O)Nc2cccc(C)n2)cc1OC	0
CCn1c(=O)cc(OCC(=O)Nc2nc(C)cs2)c2ccccc21	11*	TTR inh HuH7=-23;TTR act confirm=0
COc1ccc(CCNC(=O)c2ccc([N+](=O)[O-])cc2Cl)cc1OC	26*	TTR inh HuH7=-24;TTR act confirm=1
CC(C)(C)OC(=O)[C@H](Cc1ccccc1)NCC(=O)OCc1ccc(C(=O)NCc2ccccc2)cc1	-1
O=C(Cc1cc(=O)[nH][nH]1)N/N=C/c1ccccc1Cl	7
COc1ccc(C(=O)C2CCCN(C(=O)c3ccccc3C(C)=O)C2)cc1F (stereo not drawn)	-1
CN(CC(=O)Nc1cccc(F)c1)C(=O)c1ccc(OCC2CCCO2)cc1 (stereo not drawn)	0
CCC(CO)Oc1cc(NCc2ccncc2)c2ncn(C(C)C)c2c1 (stereo not drawn)	4
CCN1CCC(NC(=O)Nc2cccc(C(F)(F)F)c2)CC1	19*	TTR inh HuH7=-14;TTR act confirm=0
O=C(c1ccc2c(c1)OCO2)N1CCN(c2ccccc2)CC1	6
Cc1occc1CNc1ncnc2ccc(-c3ccc4c(c3)OCO4)cc12	2
Nc1ncnc(N2CCOCC2)c1N	0
COc1cc2sc3ccc(C#Cc4ccc(N)cc4)cc3c(=O)c2cc1OC	-5

From PubChem BioAssay
